The values below come from PubChem BioAssay.

Calls of active or inactive are those of the source. Unless noted, the rule behind the calls is not given here.

Assay [1] concerns XIP peptide (Xip251-270) binding. As to the kind of experiment: XIP fragment 251-270 binding compounds – biochemical, small-molecule microarray, fluorescence 635/667 nm, 0.1 µg/mL protein, primary screen (AID 1182). The settings on record: fluorescent protein binding, 635 nm, higher = more signal, called active from +8 up or from −8 down.
The test system of assay [2] is XIP peptide (Xip251-270). As to the kind of experiment: compounds binding XIP fragment 251-270 – biochemical, small-molecule microarray, fluorescence 635/667 nm, 0.5 µg/mL protein, primary screen (AID 1183). The settings on record: fluorescence 635 nm, higher = more signal.
Assay [3] is described as follows: blood-stage malaria parasite viability loss – strain 3D7, DAPI fluorescence, 100 nL, primary screen (AID 1184).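 Note: parasites grown inside human red blood cells in medium with human serum.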 The settings on record: P. falciparum 3D7 growth, 3 d, higher = more signal.
Assay [4] concerns the target Homeobox protein Hox-A13 (Mus musculus) (UniProt Q62424). The assay can be described thus: disruptors of Hoxa13 oligonucleotide interaction – biochemical, fluorescence polarization, labeled oligonucleotide, primary screen (AID 1185). The settings on record: Hoxa13:DNA binding, 15 min, higher = more signal, called active from +8 up or from −8 down. (In general: Fluorescence polarisation rises when a labelled molecule tumbles more slowly, as on binding a larger partner.)

Assay [5] is described as follows: blockers of DNA damage checkpoint Chk1 activation – imaging, HeLa, hydroxyurea, phospho-Chk1 antibody, percent positive cells, primary screen (AID 1186). The settings on record: hydroxyurea-induced phospho-Chk1 immunofluorescence imaging, higher = more signal.
Assay [6] is described as follows: blockers of DNA damage checkpoint Chk1 activation – imaging, HeLa, hydroxyurea, phospho-Chk1 nuclear intensity, primary screen (AID 1187). The settings on record: hydroxyurea-induced phospho-Chk1 immunofluorescence imaging, higher = more signal.

Sequence of Homeobox protein Hox-A13 (Mus musculus) (Q62424 whole entry, looked up): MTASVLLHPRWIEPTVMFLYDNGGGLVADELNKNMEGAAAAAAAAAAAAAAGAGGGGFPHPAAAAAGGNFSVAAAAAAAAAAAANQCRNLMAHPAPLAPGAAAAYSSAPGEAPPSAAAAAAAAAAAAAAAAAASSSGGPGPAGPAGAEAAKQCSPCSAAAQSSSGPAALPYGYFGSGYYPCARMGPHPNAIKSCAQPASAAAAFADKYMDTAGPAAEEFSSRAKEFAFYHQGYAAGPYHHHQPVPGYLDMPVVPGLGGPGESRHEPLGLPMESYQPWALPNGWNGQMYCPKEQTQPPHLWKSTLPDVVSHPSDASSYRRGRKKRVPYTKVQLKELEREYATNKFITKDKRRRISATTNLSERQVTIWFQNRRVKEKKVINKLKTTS

In the case of `C=CCNC(=O)[C@H]1[C@@H]2C(=O)O[C@@H](c3ccccc3)[C@@H](c3ccccc3)N2[C@@H](c2ccccc2OCCO)[C@]12C(=O)N(C(=O)OCCOC)c1ccccc12`, the composite z-score in assay [1] is 0.346 (inactive); in assay [2], 0.814. Also, the z-score is -1.68 in assay [3], -4.77 (inactive) in assay [4], 0.0539 (inactive) in assay [5] and 0.109 (inactive) in assay [6].
`COCCOC(=O)N1C(=O)[C@@]2(c3cc(C#CCCO)ccc31)[C@H](C(=O)N1CCN(c3ncccn3)CC1)[C@H]1C(=O)O[C@H](c3ccccc3)[C@H](c3ccccc3)N1[C@@H]2c1ccc(O)cc1`: the composite z-score in assay [1] was 1.43 (inactive); in assay [2], 0.802. Also, the z-score in assay [3] was -0.278; in assay [4], -2.3 (inactive); in assay [5], -0.416 (inactive); in assay [6] it was -0.772 (inactive).
In the case of `O=C1N(Cc2ccccc2)c2ccccc2[C@H]2OC(c3ccc(OCCCO)cc3)=N[C@@]12Cc1ccccc1`, the composite z-score in assay [1] was 0.447 (inactive); in assay [2], 0.821. For the same molecule, the z-score in assay [3] is -2.41; in assay [4] it was -2.4 (inactive); in assay [5] it was -0.335 (inactive); in assay [6] it was -0.59 (inactive).
As to `CCCCC(=C=CC[C@@H](O)c1ccc(OCCO)cc1)C[C@@H](O)c1ccccn1`, the results for the composite z-score in assay [1] and in assay [2] were 0.0856 (inactive) and -0.24, respectively. Further, the z-score was -0.979 in assay [3], -5.87 (inactive) in assay [4], 0.784 (inactive) in assay [5] and 0.744 (inactive) in assay [6].
Take `COc1ccccc1CN1C(=O)c2ccccc2[C@](Cc2ccccc2I)(C(=O)NCCCN(C)C)[C@@H]1c1ccc(CO)cc1`: the results for the composite z-score in assay [1] and in assay [2] were 0.287 (inactive) and 0.808, respectively. In addition, the z-score in assay [3] was -2.36; in assay [4] it was 1.61 (inactive); in assay [5], -0.215 (inactive); in assay [6] it was -0.184 (inactive).
For the molecule `Cc1ccc(S[C@]2(C(=O)NCCN3CCOCC3)CC(=O)N(C3CCCCC3)[C@@H]2c2ccc(CO)cc2I)cc1`, the composite z-score in assay [1] is 0.825 (inactive); in assay [2], 0.657. For the same molecule, the z-score was -1.92 in assay [3], -5.68 (inactive) in assay [4], 0.134 (inactive) in assay [5] and 0.114 (inactive) in assay [6].
Regarding `C=CCC(OC(C)=O)[C@@H]1[C@@H](N(Cc2cc3ccccc3o2)C(=O)Cc2ccc(OC)cc2)c2cc(OCCCO)ccc2N1C(=O)Cc1ccc(OC)cc1` (some centres not stated), the composite z-score in assay [1] was 0.394 (inactive); in assay [2], -0.503. Further, the z-score is -1.96 in assay [3], -2.81 (inactive) in assay [4], 0.954 (inactive) in assay [5] and 0.799 (inactive) in assay [6].
As to `CCCC[C@@H]1C[C@H]1[C@@H](NC(=O)c1ccc(C(F)(F)F)cc1)c1ccc(C(=O)OC)cc1`, the values for the composite z-score in assay [1] and in assay [2] were -0.0437 (inactive) and 0.368, respectively. Besides, the z-score in assay [3] is -0.557; in assay [4], -0.759 (inactive); in assay [5] it was 0.894 (inactive); in assay [6] it was 0.397 (inactive).
On to `COCCOC(=O)N1C(=O)[C@@]2(c3cc(C#CC4=CCCCC4)ccc31)[C@H](c1ccccc1OCCO)N1[C@H](c3ccccc3)[C@H](c3ccccc3)OC(=O)[C@H]1[C@@H]2C(N)=O`, for which the composite z-score in assay [1] is -0.0632 (inactive); in assay [2] it was 0.558. For the same molecule, the z-score in assay [3] was -2.27; in assay [4], -0.721 (inactive); in assay [5], -0.254 (inactive); in assay [6] it was -0.167 (inactive).
As for `CC(C)[C@@H](C(=O)O)n1cc(-c2ccccc2)nn1`, the composite z-score in assay [1] is 0.767 (inactive); in assay [2], 0.237. The z-score in assay [3] is 0.273; in assay [4] it was -0.769 (inactive); in assay [5] it was 0.391 (inactive); in assay [6], 0.0268 (inactive).
Turning to `C=CCOC(=O)[C@H]1[C@@H]2C(=O)O[C@@H](c3ccccc3)[C@@H](c3ccccc3)N2[C@@H](c2ccc(OCCOC(=O)[C@@H]3C[C@@H]4C(=O)N[C@@H](CC(C)C)C(=O)N4[C@@H]3c3ccc(O)cc3)cc2)[C@]12C(=O)Nc1ccc(I)cc12`, the composite z-score is 1.47 (inactive) in assay [1] and 0.788 in assay [2]. The z-score is -1.79 in assay [3], 0.999 (inactive) in assay [4], -0.654 (inactive) in assay [5] and 0.112 (inactive) in assay [6].
`COC(=O)[C@@]1(Cc2ccc(OC)cc2)[C@H]2c3cc(C(=O)N4CCCC4)n(CCc4ccc(OC)c(Br)c4)c3C[C@H]2CN1C(=O)c1ccccc1`: the figures for the composite z-score in assay [1] and in assay [2] were -0.0245 (inactive) and -0.879, respectively. Besides, the z-score in assay [3] was -1.17; in assay [4] it was -4.39 (inactive); in assay [5] it was -0.299 (inactive); in assay [6], -0.0792 (inactive).
In the case of `C=C(/C(=C/C[C@H](OC(=O)c1ccncc1)c1ccccc1OCCO)c1cc(C(=O)OC)ccc1OC)C(C)C`, the values for the composite z-score in assay [1] and in assay [2] were -0.0121 (inactive) and 0.605, respectively. In addition, the z-score was -2.85 in assay [3], -4.77 (inactive) in assay [4], -0.529 (inactive) in assay [5] and -0.789 (inactive) in assay [6].
For the molecule `CO[C@H]1O[C@H](CO)[C@@H](OC(=O)Nc2ccccc2)[C@@H]2OC(=O)[C@H](Cc3ccccc3)C/C=C/C[C@@H](Cc3ccccc3)C(=O)O[C@@H]12`, the composite z-score in assay [1] was 1.5 (inactive); in assay [2], 0.539. The z-score was -1.42 in assay [3], -2.64 (inactive) in assay [4], -0.62 (inactive) in assay [5] and -0.628 (inactive) in assay [6].
As to `C=CCN1C(=O)[C@]2(O[C@H](CCn3cc([C@H](O)c4ccccc4)nn3)[C@@H]([Si](C)(C)c3ccc(OC)cc3)[C@@H]2C)c2cc(N3C(=O)c4cccc5cccc3c45)ccc21`, the composite z-score was 0.767 (inactive) in assay [1] and 0.312 in assay [2]. The z-score in assay [3] is -2.75; in assay [4], -3.64 (inactive); in assay [5], -0.65 (inactive); in assay [6], -0.164 (inactive).
On to `C=CC[C@]1(C(=O)NCCCOC)N=C(c2ccc(OCCCO)cc2)O[C@H]1c1ccccc1`, for which the composite z-score in assay [1] is 0.227 (inactive); in assay [2], 0.659. Also, the z-score was -0.67 in assay [3], -6.7 (inactive) in assay [4], -0.132 (inactive) in assay [5] and 0.0245 (inactive) in assay [6].
`CC(C)c1ccc(NN2C(C(O)C(C)C)C=CC3C(=O)N(c4ccccc4)C(=O)C32)cc1` (configuration not stated): the composite z-score in assay [1] was 1.49 (inactive); in assay [2], 0.778. The z-score is -0.63 in assay [3], -1.26 (inactive) in assay [4], -0.172 (inactive) in assay [5] and -0.0386 (inactive) in assay [6].
